# Assay results published in PubChem BioAssay AID1439 (NMMLSC, 2008).
# In all, about 220,000 compounds went through this assay and about 770 (0.35%) were called active. Another 15% or so got no clear call; they are omitted. Rule as the data show it: active = binding response below about 49% or above about 150%; inconclusive = no clear call, values can overlap the other calls; inactive = in between. This excerpt belongs to a sample that is enriched for actives.
# Target: Guanine nucleotide-binding protein G(o) subunit alpha (Homo sapiens) (UniProt P09471)
# Sequence (P09471 whole entry, looked up): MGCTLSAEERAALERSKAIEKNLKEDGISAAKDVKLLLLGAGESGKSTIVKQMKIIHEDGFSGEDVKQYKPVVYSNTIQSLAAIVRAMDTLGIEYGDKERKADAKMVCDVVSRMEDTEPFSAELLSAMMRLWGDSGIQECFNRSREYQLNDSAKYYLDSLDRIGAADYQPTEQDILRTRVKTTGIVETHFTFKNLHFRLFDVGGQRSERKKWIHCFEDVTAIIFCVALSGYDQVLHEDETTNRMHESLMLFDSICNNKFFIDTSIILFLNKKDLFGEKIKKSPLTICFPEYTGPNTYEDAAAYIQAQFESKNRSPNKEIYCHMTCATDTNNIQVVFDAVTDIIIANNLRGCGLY
# Test: RGS7-Galphao binding modulators, primary screen, biochemical, multiplexed bead flow cytometry (AID 1439);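 also: fluorescent Galphao held in activated GDP-AlF4 state binding bead-coupled RGS7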
# Conditions: at 10 µM, actives lie on both sides
row,Structure (SMILES),binding response (% of control)
1,COCCCN1C(=O)C(=O)/C(=C(/O)c2ccc3c(c2)CC(C)O3)C1c1cccnc1 (stereo unspecified),93.5% (inactive)
2,CC(C)(C)C(=O)CN1C2=NCCN2c2ccccc21,109% (inactive)
3,COc1ccc(CCC(=O)OCC(=O)Nc2ccc(C)c(S(=O)(=O)N(C)C)c2)cc1,45.2% [inhibitor] (active)
4,CCOCCCNCc1ccc(OCc2ccc(F)cc2)c(OC)c1,103% (inactive)
5,O=C(NCCCN1CCOCC1)c1ccc([N+](=O)[O-])cc1[N+](=O)[O-],101% (inactive)
6,Cc1c(C(=O)Nc2ccccc2Cl)oc2ccc(S(=O)(=O)N3CCC4(CC3)OCCO4)cc12,103% (inactive)
7,CCCC1C(c2ccccc2)C(C#N)(C#N)C2(C#N)CC1(N)NC2=O (stereo unspecified),152% (active)
8,CSc1ccc(CN2C(=O)NC3(CCCCCC3)C2=O)cc1,219% (active)
9,C=CCn1c(=NC(=O)c2ccc(S(=O)(=O)N3CCCC3)cc2)sc2cc(NC(C)=O)ccc21,91.7% (inactive)
10,CN(C)S(=O)(=O)Oc1ccccc1C(=O)Nc1ccccc1Cl,223% (active)
11,O=C(NCC1COc2ccccc2O1)C1(c2ccccc2)CCCC1 (stereo unspecified),103% (inactive)
12,Cn1c(SCC(=O)N2CCCc3ccccc32)nc2ccccc2c1=O,96.4% (inactive)
13,CCN(CC)CCOC(=O)c1ccc(NC(=O)CNC(=O)c2ccccc2)cc1,98.5% (inactive)
14,O=C(CCN1CCN(C/C=C/c2ccccc2)CC1)Nc1cccc(F)c1,101% (inactive)
15,CS/C(=C\[N+](=O)[O-])Nc1ccc(C)cc1,106% (inactive)
16,Cc1cnc(C(=O)N2CCCC(C(=O)c3ccc(C(F)(F)F)cc3)C2)cn1 (stereo unspecified),107% (inactive)

row,Structure (SMILES),binding response (% of control)
1,O=C(CN1C(=O)NC2(CCCCCC2)C1=O)NC1CC1,123% (inactive)
2,NS(=O)(=O)c1ccc(NC(=S)NNC(=O)c2cccs2)cc1,109% (inactive)
3,FC(F)Oc1ccccc1C1CC(c2ccc(Br)s2)Nc2ncnn21 (stereo unspecified),163% (active)
4,O=C(COc1ccc(-c2ccccc2)cc1)NN=C1CCCC1,108% (inactive)
5,CCn1cc(C(=O)NCCCN2CCCCCC2)c(=O)c2cc(S(=O)(=O)N3CCc4ccccc4C3)ccc21,103% (inactive)
6,CC(=O)Nc1ccc(/C=N/NC(=O)c2cccs2)cc1,99.9% (inactive)
7,Clc1cccc(-c2nc(NCC3CCCO3)c3ccccc3n2)c1 (stereo unspecified),99.5% (inactive)
8,S=C(Nc1cccc(Br)c1)N1CCn2cccc2C1c1cccnc1 (stereo unspecified),102% (inactive)
9,Cc1ccccc1CS(=O)(=O)CC1(O)CCN(C(=O)c2cccc(C(F)(F)F)c2)CC1,157% (active)
10,CCOc1cc(NC(=O)c2ccccn2)c(OCC)cc1NC(=O)c1ccc(OC)cc1,107% (inactive)
11,CCOC(=O)c1ccc(N2C(=O)CC(N3CCN(C(=O)c4ccccc4)CC3)C2=O)cc1 (stereo unspecified),99.4% (inactive)
12,CC(=O)NC(Cc1ccc(F)c(F)c1)C(=O)NC1CCN(C(=O)c2ccc(C)cc2)CC1 (stereo unspecified),95.6% (inactive)
13,CC(C)OCCCNC(=S)N1CCC(C(=O)c2ccc3c(c2)OCCO3)CC1,105% (inactive)
14,COc1cccc(C2c3[nH]c4ccccc4c3CCN2Cc2cccc(C)n2)c1 (stereo unspecified),102% (inactive)
15,COc1ccccc1C(=O)n1nc(-c2ccccc2)nc1N,100% (inactive)
